These results are taken from PubChem BioAssay (EPA / NIEHS).

Each structure is given as a SMILES string. Values joined by “and” are separate entries in the source; they are usually repeats but may differ in a detail not shown here. Equal values may be shown once. Some structures have more than one record in an assay (separate samples or runs), and their calls can disagree. Active and inactive are the calls of the source. How the source made its calls: active means hit-call score of the fitted dose curve at least 0.9, where 1 is the maximum; inactive means score below 0.9.

In general, AC50 refers to the concentration giving half of the maximal activity seen.

Read-out in assay [1]: Collagen IV, COL4A1 (gene 1282)
Kind of assay: BSK_MyoF_CollagenIV: BioMAP Diversity Plus: MyoF Assay for Collagen IV Biomarker Activity (AID 2284247). The conditions noted are these: primary human lung fibroblasts. Put shortly:
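Collagen IV quantified by ELISA in human lung fibroblast cultures 24 h after chemical treatment, with DMSO as baseline. Parallel SRB staining (0.1% SRB after TCA fixation, 560 nm) flags overt cytotoxicity.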

Read-out in assay [2]: Plasminogen activator inhibitor-1 (PAI1), SERPINE1 (gene 5054)
Kind of assay: BSK_MyoF_PAI1: BioMAP Diversity Plus: MyoF Assay for Plasminogen activator inhibitor-1 (PAI1) Biomarker Activity (AID 2284256).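 On outcome: PAI-1 protein level measured by ELISA in fibroblast cultures.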 The note with it: primary human lung fibroblasts. In short, it runs like this:
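In this multiplexed primary-cell system, fibroblasts from human lung received compound for 24 h before ELISA detection of PAI-1; overt toxicity was checked by SRB (0.1%, TCA-fixed, 560 nm) in parallel wells.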

Read-out in assay [3]: Interleukin-8 (IL8), CXCL8 (gene 3576)
Kind of assay: BSK_MyoF_IL8: BioMAP Diversity Plus: MyoF Assay for Interleukin-8 (IL8) Biomarker Activity (AID 2284261). The note with it: primary human lung fibroblasts. Put shortly: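 DMSO-normalised, upward-fitted IL-8 ELISA signal; human lung fibroblasts, 24 h chemical treatment.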

Read-out in the next assay: Decorin, DCN (gene 1634)
Kind of assay: BSK_MyoF_Decorin: BioMAP Diversity Plus: MyoF Assay for Decorin Biomarker Activity (AID 2284265). The conditions noted are these: primary human lung fibroblasts. Put shortly:
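In this multiplexed fibroblast system, secreted or surface decorin is detected by ELISA one day after dosing, with increases scored against the DMSO vehicle.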

Read-out in assay [4]: Monokine induced gamma interferon (MIG), CXCL9 (gene 4283)
Kind of assay: BSK_KF3CT_MIG: BioMAP Diversity Plus: KF3CT Assay for Monokine induced gamma interferon (MIG) Biomarker Activity (AID 2284248). The note with it: primary human keratinocytes with fibroblasts. In short, it runs like this:
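MIG in dosed human skin co-cultures was measured by ELISA at 24 h, relative to DMSO.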

Read-out in assay [5]: Vascular cell adhesion molecule 1 (VCAM1), VCAM1 (gene 7412)
Kind of assay: BSK_BF4T_VCAM1: BioMAP Diversity Plus: BF4T Assay for Vascular cell adhesion molecule 1 (VCAM1) Biomarker Activity (AID 2284249). The note with it: primary human bronchial epithelial cells with fibroblasts. Put shortly: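 Cell-surface VCAM-1 quantified by ELISA after 24 h chemical exposure of human bronchial epithelial/dermal fibroblast co-cultures, with SRB staining in parallel wells for cytotoxicity; DMSO baseline, positive-direction fitting.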

Read-out in assay [6]: Collagen I, COL1A1 (gene 1277)
Kind of assay: BSK_hDFCGF_CollagenI: BioMAP Diversity Plus: hDFCGF Assay for Collagen I Biomarker Activity (AID 2284250). The note with it: primary human foreskin fibroblasts. In short, it runs like this: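 Collagen I quantified by ELISA 24 h after chemical dosing of human dermal fibroblast primary cells, with parallel SRB staining (0.1%, TCA-fixed, 560 nm) for overt cytotoxicity.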

Read-out in assay [7]: Interferon-inducible T-cell alpha chemoattractant (ITAC), CXCL11 (gene 6373)
Kind of assay: BSK_hDFCGF_ITAC: BioMAP Diversity Plus: hDFCGF Assay for Interferon-inducible T-cell alpha chemoattractant (ITAC) Biomarker Activity (AID 2284251). The note with it: primary human foreskin fibroblasts. In short, it runs like this:
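I-TAC levels were read by ELISA on human dermal foreskin fibroblast primary cultures 24 h after dosing, analysed against DMSO in the positive direction. Cytotoxicity was assessed alongside by sulforhodamine B total-protein staining.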

Read-out in assay [8]: Plasminogen activator inhibitor-1 (PAI1), SERPINE1 (gene 5054)
Kind of assay: BSK_KF3CT_PAI1: BioMAP Diversity Plus: KF3CT Assay for Plasminogen activator inhibitor-1 (PAI1) Biomarker Activity (AID 2284252). The conditions noted are these: primary human keratinocytes with fibroblasts. Put shortly:
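PAI-1 levels quantified by ELISA after 24 h compound exposure of primary human skin keratinocytes co-cultured with fibroblasts. Activity is the gain relative to DMSO; cytotoxicity tracked in parallel cultures via SRB staining.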

Read-out in assay [9]: Monocyte Chemoattractant Protein-1 (MCP1), CCL2 (gene 6347)
Kind of assay: BSK_IMphg_MCP1: BioMAP Diversity Plus: IMphg Assay for Monocyte Chemoattractant Protein-1 (MCP1) Biomarker Activity (AID 2284253). The conditions noted are these: primary human endothelial cells with macrophages. In short, it runs like this:
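ELISA readout of MCP-1 at 24 hours in IMphg co-cultures of venular endothelial cells and macrophages, normalised to DMSO; parallel cultures stained with sulforhodamine B for overt cytotoxicity.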

Read-out in assay [10]: Interleukin-8 (IL8), CXCL8 (gene 3576)
Kind of assay: BSK_KF3CT_IL8: BioMAP Diversity Plus: KF3CT Assay for Interleukin-8 (IL8) Biomarker Activity (AID 2284254). The conditions noted are these: primary human keratinocytes with fibroblasts. Put shortly:
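Using parallel SRB-stained cultures to flag overt toxicity, the study quantified IL-8 by ELISA in human keratinocyte–foreskin fibroblast co-cultures 24 h after dosing, with DMSO as negative control and baseline.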

Read-out in assay [11]: Macrophage Inflammatory Protein-1 Alpha (MIP1a), CCL3 (gene 6348)
Kind of assay: BSK_IMphg_MIP1a: BioMAP Diversity Plus: IMphg Assay for Macrophage Inflammatory Protein-1 Alpha (MIP1a) Biomarker Activity (AID 2284255). The conditions noted are these: primary human endothelial cells with macrophages. Put shortly:
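MIP-1a protein levels were quantified by ELISA after 24 h treatment of human endothelial cell–macrophage co-cultures, compared with DMSO. Parallel cultures were fixed with TCA and stained with 0.1% SRB to gauge overt cytotoxicity.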

Read-out in a further assay: CD69, CD69 (gene 969)
Kind of assay: BSK_IMphg_CD69: BioMAP Diversity Plus: IMphg Assay for CD69 Biomarker Activity (AID 2284257). The note with it: primary human endothelial cells with macrophages. In short, it runs like this:
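Readout is ELISA for CD69 in primary human venular endothelial cell/macrophage co-culture, taken at 24 h post-dosing. SRB staining of parallel cultures gauged overt cytotoxicity; signal increase versus DMSO defined activity.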

Read-out in assay [12]: Eotaxin 3, CCL26 (gene 10344)
Kind of assay: BSK_BF4T_Eotaxin3: BioMAP Diversity Plus: BF4T Assay for Eotaxin 3 Biomarker Activity (AID 2284258). The note with it: primary human bronchial epithelial cells with fibroblasts. In short, it runs like this:
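ELISA measurement of Eotaxin-3 after 24 h chemical exposure in a bronchial epithelial/dermal fibroblast co-culture, with DMSO as baseline. Parallel SRB staining (0.1% SRB after 10% TCA fixation, 560 nm) flagged overt cytotoxicity.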

Read-out in assay [13]: Monocyte Chemoattractant Protein-1 (MCP1), CCL2 (gene 6347)
Kind of assay: BSK_BF4T_MCP1: BioMAP Diversity Plus: BF4T Assay for Monocyte Chemoattractant Protein-1 (MCP1) Biomarker Activity (AID 2284259). The conditions noted are these: primary human bronchial epithelial cells with fibroblasts. In short, it runs like this: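 MCP-1 ELISA readout taken 24 h after dosing in the BF4T system (bronchial epithelial cells plus dermal fibroblasts). Parallel SRB total-protein staining flagged cytotoxicity; DMSO served as baseline, positive fitting direction.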

Read-out in assay [14]: Intercellular Adhesion Molecule 1 (ICAM1), ICAM1 (gene 3383)
Kind of assay: BSK_BF4T_ICAM1: BioMAP Diversity Plus: BF4T Assay for Intercellular Adhesion Molecule 1 (ICAM1) Biomarker Activity (AID 2284260). The conditions noted are these: primary human bronchial epithelial cells with fibroblasts. In short, it runs like this: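 ICAM-1 levels measured by ELISA after 24 h chemical treatment of bronchial epithelial cell/dermal fibroblast co-cultures, read against DMSO baseline. Overt cytotoxicity checked in parallel cultures by sulforhodamine B staining.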

Read-out in the next assay: CD90, THY1 (gene 7070)
Kind of assay: BSK_BF4T_CD90: BioMAP Diversity Plus: BF4T Assay for CD90 Biomarker Activity (AID 2284262). The note with it: primary human bronchial epithelial cells with fibroblasts. In short, it runs like this: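 CD90 levels by ELISA after 24 h treatment of human bronchial epithelial cell/dermal fibroblast cultures, analysed versus DMSO. Overt cytotoxicity checked in parallel cultures by sulforhodamine B staining.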

Read-out in assay [15]: Interleukin-8 (IL8), CXCL8 (gene 3576)
Kind of assay: BSK_BF4T_IL8: BioMAP Diversity Plus: BF4T Assay for Interleukin-8 (IL8) Biomarker Activity (AID 2284263). The conditions noted are these: primary human bronchial epithelial cells with fibroblasts. Put shortly: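 Human bronchial epithelial cells with dermal fibroblasts co-culture; IL-8 measured by ELISA 24 hours after dosing, fitted vs DMSO. Cytotoxicity tracked in parallel cultures by SRB total-protein staining.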

Read-out in assay [16]: Interleukin-1 alpha (IL1a), IL1A (gene 3552)
Kind of assay: BSK_BF4T_IL1a: BioMAP Diversity Plus: BF4T Assay for Interleukin-1 alpha (IL1a) Biomarker Activity (AID 2284264). The conditions noted are these: primary human bronchial epithelial cells with fibroblasts. Put shortly:
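ELISA read-out of IL-1α from bronchial epithelial cell/dermal fibroblast co-cultures 24 h after compound addition. Increases scored against DMSO negative control. Cytotoxicity monitored by sulforhodamine B staining of parallel cultures.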

Read-out in another assay: KRT18 (gene 3875)
Kind of assay: BSK_BF4T_Keratin818: BioMAP Diversity Plus: BF4T Assay for Keratin 818 Biomarker Activity (AID 2284266). The conditions noted are these: primary human bronchial epithelial cells with fibroblasts. Put shortly:
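Keratin 8/18 levels quantified by ELISA after 24 h chemical treatment of bronchial epithelial cell/dermal fibroblast co-cultures, fitted in positive direction relative to DMSO. Parallel SRB staining tracks overt cytotoxicity.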

`ClC1C(Cl)C(Cl)C(Cl)C(Cl)C1Cl` (stereo not given): the outcome is “inactive” in [1]; “inactive” in assay [2]; “inactive” in assay [3]; “inactive” in the assay with Decorin, DCN (gene 1634). The AC50 in assay [2] was 0.295 µM (active).
As to `O=S(=O)(O)C(F)(F)C(F)(F)C(F)(F)C(F)(F)C(F)(F)C(F)(F)C(F)(F)C(F)(F)F`, the outcome in [1], in assay [4], in assay [5], in [6], in [7] and in assay [9] was inactive. Also, the outcome in assay [10] is “inactive”; in assay [11] it was “inactive”; in assay [2], “inactive”; with CD69, CD69 (gene 969), “inactive”; in assay [12] it was “inactive”; in assay [13], “inactive”. In addition, the outcome in [14] was “inactive”; in assay [3], “inactive”; with CD90, THY1 (gene 7070) it was “inactive”; in assay [15], “inactive”; in assay [16], “inactive”; with Decorin, DCN (gene 1634), “inactive”. The outcome with KRT18 (gene 3875) was inactive. The AC50 in assay [7] was 30 µM (active) and 38.1 µM (active); in [8], 24.4 µM (active) [middle of 4 runs]; with CD69, CD69 (gene 969), 30 µM (active); in [12], 17.2 µM (active) and 1.82 µM (active); in assay [13] it was 44.6 µM (active).
Regarding `O=C(O)C(F)(F)C(F)(F)C(F)(F)C(F)(F)C(F)(F)C(F)(F)C(F)(F)F`, the AC50 in assay [1] was 31.6 µM (active) [middle of 4 runs]; in assay [13] it was 50.1 µM (active). The outcome in assay [4], in assay [5], in [6], in assay [7], in assay [8] and in [9] was inactive. Besides, the outcome in [10] is “inactive”; in assay [11], “inactive”; in assay [2], “inactive”; with CD69, CD69 (gene 969), “inactive”; in [12] it was “inactive”; in [13], “inactive”. Moreover, the outcome is “inactive” in assay [14]; “inactive” in [3]; “inactive” with CD90, THY1 (gene 7070); “inactive” in assay [15]; “inactive” in assay [16]; “inactive” with Decorin, DCN (gene 1634). The outcome with KRT18 (gene 3875) was inactive.
